Values joined by “and” are separate entries in the source; they are usually repeats but may differ in a detail not shown here. Equal entries are not always repeated. About 220 (0.26%) of roughly 86,000 compounds were called active.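 How the source made its calls: active means mean growth activity at or below -80% and every replicate also at or below -80%; inconclusive means mean at or below -80% but some replicate above -80%; inactive means mean growth activity above -80%.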 For the sample, actives were picked, then their nearest neighbours and some compounds at random.

A short description of this assay: C. difficile growth inhibitors, primary screen, HTS (AID 1259249).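 Further: 0% = DMSO wells and -100% = levofloxacin 16 µg/mL wells.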 To be noted: Clostridium difficile clinical isolate growth, OD600, 24 h; stronger effect = lower value; screened at 16 µg/mL (by protocol).
Consider `CC(C)C(=O)Nc1ccc2c(c1)C(=O)N(C)[C@@H]1CC[C@@H](CC(=O)NCCc3ccccc3)O[C@H]1CO2`, for which the growth activity, negative = inhibition was -2.19% (inactive).

Take `O=C(NCC1CC1)[C@@H]1[C@@H](CO)[C@@H]2Cn3c(ccc(-c4ccccc4)c3=O)[C@H]1N2Cc1nccs1`: the growth activity, negative = inhibition was -2.44% (inactive).

Take `C[C@H](O)C#Cc1cnc2c(c1)C(=O)N([C@H](C)CO)C[C@@H](C)[C@@H](CN(C)C(=O)Nc1ccc(C(F)(F)F)cc1)O2`: the growth activity, negative = inhibition was 4.02% (inactive).

With `O=C(C[C@H]1CC[C@H]2[C@@H](COC[C@@H](O)CN2C(=O)Nc2ccc(C(F)(F)F)cc2)O1)NC1Cc2ccccc2C1`, the growth activity, negative = inhibition is -97.2% (active) and 27.2% (inactive).

For the compound `Cc1ccc(S(=O)(=O)N[C@@H]2CC[C@@H](CCn3cc(C4CC4)nn3)O[C@@H]2CO)cc1`, the growth activity, negative = inhibition was -1.26% (inactive).

`CCCC(=O)Nc1ccc2c(c1)OC[C@H](C)N(C(=O)CC)C[C@H](C)[C@@H](OC)CN(C)C2=O`: the growth activity, negative = inhibition is -5.26% (inactive).

For the compound `CC(C)C#Cc1ccc2c(c1)O[C@@H](CN(C)C(=O)Nc1ccccc1)[C@H](C)CN([C@H](C)CO)S2(=O)=O`, the growth activity, negative = inhibition was 3.59% (inactive).

With `COCC#Cc1ccc([C@H]2[C@H]3CN(Cc4ccncc4)CCCCN3[C@H]2CO)cc1`, the growth activity, negative = inhibition is 13.5% (inactive).

As to `CO[C@@H]1CN(C)C(=O)c2ccc(NC(=O)NC(C)C)cc2OC[C@@H](C)N(C)C[C@H]1C`, the growth activity, negative = inhibition was -0.836% (inactive).

Take `COc1ccc2c3c(n(C)c2c1)[C@H](CO)N(Cc1ccccc1)CC31CN(C(=O)c2ccccc2F)C1`: the growth activity, negative = inhibition is 20.3% (inactive).

Turning to `CO[C@@H]1CN(C)C(=O)c2cc(NC(=O)C3CCCC3)ccc2OC[C@@H](C)N(Cc2ccc(F)cc2)C[C@H]1C`, the growth activity, negative = inhibition was 7.43% (inactive).

Consider `CCC(CO)Oc1cc(NC(=O)c2ccc(Cl)cc2)c2ncn(C(C)C)c2c1` (configuration not stated), for which the growth activity, negative = inhibition is -0.177% (inactive).

On to `CNC(=O)C[C@@H]1CC[C@@H]2[C@@H](COc3ccc(NC(=O)c4ccc(F)cc4)cc3C(=O)N2C)O1`, for which the growth activity, negative = inhibition is 8.61% (inactive).

For `CCCNC(=O)C[C@H]1CC[C@H]2[C@@H](COC[C@H](O)CN2C(=O)CC)O1`, the growth activity, negative = inhibition is 7.43% (inactive) and 9.67% (inactive).

Turning to `COc1ccccc1NC(=O)N1C[C@H]2[C@@H](c3ccccc31)[C@H](CO)N2Cc1ccc2c(c1)OCO2`, the growth activity, negative = inhibition is -2.67% (inactive).

In the case of `O=C(C[C@H]1CC[C@@H]2[C@H](COC[C@@H](O)CN2C(=O)Nc2ccc(Cl)cc2)O1)NC1Cc2ccccc2C1`, the growth activity, negative = inhibition is -5.66% (inactive) and -5.56% (inactive).

Consider `O=C(Cc1cccnc1)N1CC(=O)N2[C@@H](CO)[C@H](c3ccc(C#CC4CC4)cc3)[C@@H]2C1`, for which the growth activity, negative = inhibition was -8.63% (inactive).

`N#Cc1ccc(-c2ccc(C3[C@H]4CNC[C@@H]3N4S(=O)(=O)c3ccccc3F)cc2)cc1` (some centres not stated): the growth activity, negative = inhibition is 29.2% (inactive).

For the compound `CCCNC(=O)C[C@@H]1CC[C@H]2[C@@H](COC[C@H](O)CN2C(=O)Nc2ccc(Cl)c(Cl)c2)O1`, the growth activity, negative = inhibition is -57.2% (inactive) and -25.4% (inactive).

On to `COc1ccccc1NC(=O)N1C[C@@H]2[C@H](c3ccccc31)[C@H](CO)N2CC1CCOCC1`, for which the growth activity, negative = inhibition was 8.14% (inactive).

Regarding `COc1ccc(S(=O)(=O)NC[C@@H]2CC[C@@H]3[C@@H](CN3Cc3cc(F)ccc3F)O2)cc1`, the growth activity, negative = inhibition is -8.36% (inactive).

In the case of `C[C@@H]1CN([C@H](C)CO)C(=O)c2cc(NC(=O)Nc3ccc(C(F)(F)F)cc3)ccc2O[C@@H](C)CCCCO[C@@H]1CN(C)Cc1ccc(C(F)(F)F)cc1`, the growth activity, negative = inhibition was 0.541% (inactive).

Take `CCCNC(=O)N1CCC2(CC1)CN(C(=O)CN1CCOCC1)[C@H](CO)c1[nH]c3cc(OC)ccc3c12`: the growth activity, negative = inhibition is 5.44% (inactive).

Regarding `C[C@@H]1CCCCO[C@@H](CN(C)C(=O)NC2CCCCC2)[C@H](C)CN([C@H](C)CO)C(=O)c2cc(NC(=O)Nc3cccc4ccccc34)ccc2O1`, the growth activity, negative = inhibition was 2.69% (inactive).

Consider `CCCNC(=O)N1CC2(C1)[C@@H](c1ccccc1)[C@@H](CO)N2C(=O)CC1CC1`, for which the growth activity, negative = inhibition was -0.374% (inactive).

`O=C(C[C@H]1C=C[C@H](NC(=O)Nc2cc(F)ccc2F)[C@@H](CO)O1)NCc1ccccn1`: the growth activity, negative = inhibition was -1.08% (inactive).

Turning to `C/C=C/c1ccc([C@@H]2[C@H](CO)N(C(=O)c3cnccn3)C23CN(C(C)=O)C3)cc1`, the growth activity, negative = inhibition is 2.93% (inactive).

As to `COc1ccccc1CN1[C@H](CO)[C@@H](c2ccccc2)C12CN(C(=O)c1cnccn1)C2`, the growth activity, negative = inhibition was 5.54% (inactive).

With `CO[C@H]1O[C@H](CO)[C@@H](OC(=O)Nc2ccc(C(F)(F)F)cc2)[C@H](OC(=O)Nc2ccc3c(c2)OCO3)[C@H]1OC(=O)Nc1ccc2c(c1)OCO2`, the growth activity, negative = inhibition is 16.4% (inactive).

Take `O=C(C[C@H]1C[C@@H]2c3cc(NC(=O)C4CCOCC4)ccc3O[C@@H]2[C@H](CO)O1)NCC1CC1`: the growth activity, negative = inhibition was -3.84% (inactive).

Consider `O=C(N[C@@H]1CC[C@@H](CC(=O)N2CCc3ccccc3C2)O[C@H]1CO)C1CC1`, for which the growth activity, negative = inhibition was -3.47% (inactive).

Consider `COc1ccc(-c2ccc3c(c2)[C@@H]2[C@@H](CCN2C(=O)NC2CCCC2)[C@@H](CO)N3C)cc1`, for which the growth activity, negative = inhibition was -8.11% (inactive).

Take `CC(=O)N(C)C[C@H]1[C@H](c2ccc(C3=CCCCC3)cc2)[C@H](CO)N1CC1CC1`: the growth activity, negative = inhibition was 33.9% (inactive).

Turning to `CN1c2ccc(-c3ccccc3)cc2[C@H]2[C@H](CCN2C(=O)c2ccc3c(c2)OCO3)[C@H]1CO`, the growth activity, negative = inhibition was -20.7% (inactive).

In the case of `CCCNC(=O)C[C@H]1CC[C@H]2[C@@H](COC[C@@H](O)CN2C(=O)Nc2ccc(Cl)c(Cl)c2)O1`, the growth activity, negative = inhibition is -102% (active) and -6.65% (inactive).

Take `COc1ccc2c3c([nH]c2c1)[C@@H](CO)N(C(C)=O)CC31CN(C(=O)Nc2ccc(F)cc2)C1`: the growth activity, negative = inhibition is 1.62% (inactive).

Turning to `O=C(C[C@@H]1CC[C@H]2[C@@H](COC[C@@H](O)CN2C(=O)Nc2ccc(Cl)cc2)O1)NC1Cc2ccccc2C1`, the growth activity, negative = inhibition is 2% (inactive) and 46.4% (inactive).

`O=C(C[C@@H]1CC[C@@H](NC(=O)c2cccnc2)[C@H](CO)O1)NCCN1CCCCC1`: the growth activity, negative = inhibition was -5.37% (inactive).

In the case of `CN1c2ccc(Br)cc2[C@@H]2[C@@H](CCN2S(=O)(=O)c2ccc(F)cc2)[C@@H]1CO`, the growth activity, negative = inhibition is 67.3% (inactive).

The values are drawn from PubChem BioAssay AID1259249 (Broad Institute, 2017).
